The full list was thinned out, with hits kept by preference.
MLL CXXC-DNA inh = MLL CXXC-DNA interaction inhibition. Q03164. Potency, µM (titrated, usually from 115 µM), without a hit: at the highest dose activity change, negative = inhibition, hits mostly inhibitors. MLL-CXXC / FITC-HOXA9 DNA fluorescence polarization. hit rate 0.037% among 290,000; active = well fitted inhibition curve with a large enough effect in the polarisation, with a control signal flat, not every such curve was filed as active; inconclusive = small, poorly fitted or top-dose-only effect, or effect the other way, or a change in a side signal; inactive = no such curve, though single readings can be large or run the other way; the % refers to the polarisation; note: potency is the fitted concentration of half-maximal effect
Target sequence (Q03164 whole entry, looked up): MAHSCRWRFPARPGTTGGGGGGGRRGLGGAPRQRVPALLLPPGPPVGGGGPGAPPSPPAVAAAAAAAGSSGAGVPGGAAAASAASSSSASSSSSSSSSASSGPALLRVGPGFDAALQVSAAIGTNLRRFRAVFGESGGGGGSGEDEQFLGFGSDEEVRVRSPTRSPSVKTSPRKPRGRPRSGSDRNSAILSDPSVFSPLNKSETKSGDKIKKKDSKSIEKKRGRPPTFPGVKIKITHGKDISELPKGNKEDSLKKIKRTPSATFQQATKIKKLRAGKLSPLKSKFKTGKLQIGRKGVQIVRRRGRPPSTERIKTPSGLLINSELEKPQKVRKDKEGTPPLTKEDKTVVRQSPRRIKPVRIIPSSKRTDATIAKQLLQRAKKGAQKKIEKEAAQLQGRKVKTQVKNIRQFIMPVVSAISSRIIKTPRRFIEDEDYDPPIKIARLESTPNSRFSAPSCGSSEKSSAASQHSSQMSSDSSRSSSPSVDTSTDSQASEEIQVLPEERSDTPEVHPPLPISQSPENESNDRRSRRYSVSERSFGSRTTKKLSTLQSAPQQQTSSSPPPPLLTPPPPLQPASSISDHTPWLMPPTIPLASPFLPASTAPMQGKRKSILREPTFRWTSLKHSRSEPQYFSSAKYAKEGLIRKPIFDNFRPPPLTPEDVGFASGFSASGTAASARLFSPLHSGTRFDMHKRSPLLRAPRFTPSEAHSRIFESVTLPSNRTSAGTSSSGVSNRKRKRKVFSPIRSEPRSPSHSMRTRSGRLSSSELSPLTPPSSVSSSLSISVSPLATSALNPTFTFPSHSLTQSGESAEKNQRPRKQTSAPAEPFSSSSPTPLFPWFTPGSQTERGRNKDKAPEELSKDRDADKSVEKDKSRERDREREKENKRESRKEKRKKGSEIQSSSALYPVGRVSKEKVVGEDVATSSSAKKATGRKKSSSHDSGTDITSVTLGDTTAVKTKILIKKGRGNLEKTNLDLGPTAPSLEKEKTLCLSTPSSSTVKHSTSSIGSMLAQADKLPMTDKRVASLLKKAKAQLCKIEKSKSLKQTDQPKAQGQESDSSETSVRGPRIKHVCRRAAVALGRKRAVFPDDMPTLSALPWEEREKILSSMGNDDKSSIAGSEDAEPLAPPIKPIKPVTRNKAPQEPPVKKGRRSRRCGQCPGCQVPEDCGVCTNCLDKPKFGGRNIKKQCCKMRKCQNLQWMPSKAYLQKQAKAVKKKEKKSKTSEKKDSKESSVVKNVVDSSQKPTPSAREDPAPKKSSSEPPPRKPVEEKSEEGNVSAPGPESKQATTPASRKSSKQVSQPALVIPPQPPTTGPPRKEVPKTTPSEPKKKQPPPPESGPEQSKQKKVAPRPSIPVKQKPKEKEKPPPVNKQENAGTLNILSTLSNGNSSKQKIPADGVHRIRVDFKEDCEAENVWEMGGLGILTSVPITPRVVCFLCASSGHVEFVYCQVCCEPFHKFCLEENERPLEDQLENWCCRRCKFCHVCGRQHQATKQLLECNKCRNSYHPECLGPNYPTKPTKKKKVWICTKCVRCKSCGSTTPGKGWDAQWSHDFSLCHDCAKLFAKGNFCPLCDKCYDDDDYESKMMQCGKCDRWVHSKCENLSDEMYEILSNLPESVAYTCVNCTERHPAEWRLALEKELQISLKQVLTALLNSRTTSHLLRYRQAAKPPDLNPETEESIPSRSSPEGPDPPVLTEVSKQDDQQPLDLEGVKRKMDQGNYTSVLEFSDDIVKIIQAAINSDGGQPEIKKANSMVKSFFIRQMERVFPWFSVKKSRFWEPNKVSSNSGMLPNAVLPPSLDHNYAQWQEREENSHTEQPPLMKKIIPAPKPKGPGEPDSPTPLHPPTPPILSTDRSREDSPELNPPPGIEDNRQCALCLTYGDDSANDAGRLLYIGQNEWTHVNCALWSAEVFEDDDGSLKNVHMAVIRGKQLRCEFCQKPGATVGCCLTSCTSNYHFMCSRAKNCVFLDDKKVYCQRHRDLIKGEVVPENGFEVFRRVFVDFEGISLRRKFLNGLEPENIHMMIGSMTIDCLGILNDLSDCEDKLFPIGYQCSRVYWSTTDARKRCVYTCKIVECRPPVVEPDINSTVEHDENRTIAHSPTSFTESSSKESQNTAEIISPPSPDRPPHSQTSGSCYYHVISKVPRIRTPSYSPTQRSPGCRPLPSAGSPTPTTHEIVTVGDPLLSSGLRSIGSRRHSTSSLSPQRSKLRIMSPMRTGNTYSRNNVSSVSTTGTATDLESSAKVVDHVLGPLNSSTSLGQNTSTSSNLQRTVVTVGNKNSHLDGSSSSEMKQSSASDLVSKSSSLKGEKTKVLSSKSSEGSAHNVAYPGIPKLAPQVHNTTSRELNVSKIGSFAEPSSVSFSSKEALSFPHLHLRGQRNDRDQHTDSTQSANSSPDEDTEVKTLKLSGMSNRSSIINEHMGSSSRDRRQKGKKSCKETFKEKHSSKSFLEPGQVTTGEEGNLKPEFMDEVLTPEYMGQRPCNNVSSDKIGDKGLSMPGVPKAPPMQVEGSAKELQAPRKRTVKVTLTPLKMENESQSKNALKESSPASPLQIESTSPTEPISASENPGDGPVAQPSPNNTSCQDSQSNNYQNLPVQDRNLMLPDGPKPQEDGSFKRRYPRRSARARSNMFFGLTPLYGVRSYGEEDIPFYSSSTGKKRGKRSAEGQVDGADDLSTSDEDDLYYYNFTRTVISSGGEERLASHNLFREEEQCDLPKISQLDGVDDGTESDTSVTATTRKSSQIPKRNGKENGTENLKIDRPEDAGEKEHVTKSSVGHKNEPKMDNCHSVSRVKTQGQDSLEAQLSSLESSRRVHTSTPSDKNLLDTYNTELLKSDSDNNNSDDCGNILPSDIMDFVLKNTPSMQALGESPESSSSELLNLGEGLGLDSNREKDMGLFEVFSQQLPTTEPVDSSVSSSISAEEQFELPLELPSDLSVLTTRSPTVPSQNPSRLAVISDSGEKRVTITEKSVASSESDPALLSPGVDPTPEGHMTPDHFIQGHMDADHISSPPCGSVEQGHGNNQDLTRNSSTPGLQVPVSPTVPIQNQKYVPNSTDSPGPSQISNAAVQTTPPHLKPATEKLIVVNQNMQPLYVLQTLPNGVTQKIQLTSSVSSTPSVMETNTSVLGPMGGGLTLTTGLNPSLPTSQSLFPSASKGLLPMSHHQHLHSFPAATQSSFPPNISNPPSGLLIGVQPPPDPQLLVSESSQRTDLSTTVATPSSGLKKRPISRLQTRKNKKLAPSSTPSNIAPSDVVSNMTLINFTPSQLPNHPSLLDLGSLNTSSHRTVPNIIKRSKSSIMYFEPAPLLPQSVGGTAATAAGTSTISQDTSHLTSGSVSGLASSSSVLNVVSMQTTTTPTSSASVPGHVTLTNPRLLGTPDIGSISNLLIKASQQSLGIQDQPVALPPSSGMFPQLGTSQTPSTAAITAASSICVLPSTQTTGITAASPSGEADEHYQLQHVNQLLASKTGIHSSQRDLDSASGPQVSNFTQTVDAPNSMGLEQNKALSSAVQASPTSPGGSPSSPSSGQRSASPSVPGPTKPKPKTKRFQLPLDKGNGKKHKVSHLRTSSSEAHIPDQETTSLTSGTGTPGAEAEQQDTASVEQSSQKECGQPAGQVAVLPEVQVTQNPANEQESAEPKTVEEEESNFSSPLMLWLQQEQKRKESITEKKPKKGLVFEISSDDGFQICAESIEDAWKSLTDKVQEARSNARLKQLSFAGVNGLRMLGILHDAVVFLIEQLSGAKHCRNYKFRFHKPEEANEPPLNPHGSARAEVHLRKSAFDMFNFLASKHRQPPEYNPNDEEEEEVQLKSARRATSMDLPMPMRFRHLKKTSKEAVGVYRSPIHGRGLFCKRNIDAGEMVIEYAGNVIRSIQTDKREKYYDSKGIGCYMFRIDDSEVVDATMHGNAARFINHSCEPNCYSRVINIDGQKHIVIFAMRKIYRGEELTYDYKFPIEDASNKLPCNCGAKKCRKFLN
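Fluorescence polarization: 7 uM MLL-CXXC (stock) preincubated 5 min with compounds, then 50 nM fluorescein-HOX-A9 DNA (stock) added; 30 min ambient. Buffer 50 mM Tris-HCl pH 7.5, 50 mM NaCl, 1 mM DTT, 0.05% BSA.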
Menin-MLL FL inh = inhibitors of human menin-MLL interaction, wild-type MLL peptide. FP activity change, % at 61.4 µM. Fluorescence polarization, fluorescein-MLL peptide displacement from menin. 290,000 tested, under 10 active. AID 1766; active = well fitted curve in the direction sought with a large enough effect in the polarisation, not every such curve was filed as active; inconclusive = small, poorly fitted or top-dose-only effect, or effect the other way, or a change in a side signal; inactive = no such curve, though single readings can be large or run the other way; the % refers to the polarisation; note: % of control where 0% means no effect
a7 integrin act = activates integrin-mediated alleviation for muscular dystrophy; alpha7betagal myoblasts, beta-gal FDG fluorescence, 48 h; Potency, µM (doses to about 38.3 µM), inactives show at the highest dose activation, most hits filed as activators; hit rate 0.064% among 350,000; AID 624291;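 note: potency is the fitted concentration of half-maximal effect; 100% = response of the positive control SU9516; nearly all actives have a fitted effect of over 60% in size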
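Alpha7betagal+/- myoblasts (passage 13) were plated 16-24 hr, then exposed to compounds (1:260 dilution of DMSO stock) for 48 hours at 37C. After MPER lysis, β-galactosidase reporter activity was read as FDG fluorescence (ex 480/em 540) after 30 minutes.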
Menin MLL FP TR = displaces Texas Red mutant MLL peptide from human menin; Menin + Texas Red MLL mutant peptide, fluorescence polarization; Potency, µM (series often up to 61.6 µM), for the others: top-dose FP activity change, negative = inhibition, usual class: inhibitors; hit rate 0.23% among 270,000; active = well fitted inhibition curve with a large enough effect in the polarisation, with a control signal flat, not every such curve was filed as active; inconclusive = small, poorly fitted or top-dose-only effect, or effect the other way, or a change in a side signal; inactive = no such curve, though single readings can be large or run the other way; the % refers to the polarisation; note: potency is the fitted concentration of half-maximal effect; % of control where 0% means no effect
GLA inh pH 4.5 = alpha-galactosidase A (human) inhibition, pH 4.5; 230,000 tested, under 10 active; purified enzyme, 4-MU-alpha-Gal fluorescence, pH 4.5; activity change, negative = inhibition, % at 105 µM;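 note: 0% = full activity with enzyme and -100% = basal without enzyme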
GLA spleen mod = inhibitors or activators of human alpha-galactosidase in spleen homogenate | human spleen homogenate, 4MU-alpha-Gal fluorescence, 40 min | Potency, µM (highest dose often 80 µM), inactives show top-dose activity change, negative = inhibition, hits mostly inhibitors | hit rate 0.008% among 240,000;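 note: potency is the fitted concentration of half-maximal effect; 0% = enzyme with vehicle and -100% = no enzyme basal signal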
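qHTS titration in buffer at pH 5.0. Alpha-galactosidase activity in spleen homogenate was measured via 4-methylumbelliferone release from 1 mM fluorogenic substrate after 40 min at 37C and a pH 10 stop. AC50 came from Hill fits of control-normalized data.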
MLL CXXC Fl = inhibitors of human MLL CXXC domain-DNA interaction; Potency, µM (highest dose often 345 µM), for inactives: at the top dose activity change, negative = inhibition, hits mostly inhibitors; shares compounds with MLL CXXC-DNA inh; hit rate 70% among 200; MLL CXXC-DNA binding, fluorescein FP; note: potency is the fitted concentration of half-maximal effect; nearly all actives have a fitted effect of over 80% in size
MLL CXXC FP-TR = disrupts human MLL CXXC domain binding to DNA, Texas Red; hit rate 40% among 200; AID 624161; Potency, µM (top dose mostly 345 µM), for the others: at the top dose activity change, negative = inhibition, usual class: inhibitors; MLL CXXC-DNA binding, Texas Red fluorescence polarization; shares compounds with MLL CXXC-DNA inh; note: potency is the fitted concentration of half-maximal effect; % is set by controls: 0 for no effect and ±100 for the full control effect; nearly all actives have a fitted effect of over 75% in size
MLL CXXC HTRF = disrupts human MLL CXXC domain binding to DNA by HTRF | shares compounds with MLL CXXC-DNA inh | MLL CXXC-DNA binding, HTRF, biochemical | Potency, µM (top dose mostly 172 µM), without a hit: top-dose activity change, negative = inhibition, hits mostly inhibitors | hit rate 30% among 210 | AID 624162; note: % is set by controls: 0 for no effect and ±100 for the full control effect; nearly all actives have a fitted effect of over 80% in size
Active calls of the source: *; ? = inconclusive; . = no result shown; [ ] = another dose, or the depositor's remark. Unless noted, calls come from the whole dose curve; as a rule, active = well fitted curve in the direction sought with a large enough effect; inconclusive = small, poorly fitted or top-dose-only effect, or another doubt; inactive = no such curve, though single readings can be large; an effect the other way counts as inactive or inconclusive.

SMILES	MLL CXXC-DNA inh	Menin-MLL FL inh	a7 integrin act	Menin MLL FP TR	GLA inh pH 4.5	GLA spleen mod	MLL CXXC Fl	MLL CXXC FP-TR	MLL CXXC HTRF
O=C1C(Cl)=C(NS(=O)(=O)c2ccc([N+](=O)[O-])cc2)C(=O)c2ccccc21	50µM*	-2	0%	.	4	-1%	56µM*	100µM*	77µM*
Cc1ccc(-c2nc3n(n2)Cc2ccccc2-3)cc1	-19%	0	-24%	14%	-2	-2%	.	.	.
NC(=O)CN1C(=O)C(=O)N(Cc2cccc(Cl)c2)C1=O	?	2	-6%	3%	.	.	66%	-9%	-3%
C[C@H](CN1c2ccccc2Sc2cccnc21)N(C)C	?	-9	.	-6%	.	.	.	.	.
O=C(CC(C(=O)N1CCc2ccccc21)n1ccnc1)N1CCc2ccccc2C1 (stereo unspecified)	32µM*	4	-31%	-23%	-6	-9%	?	10%	2%
O=C(O)c1ccccc1-c1c2cc(Br)c(=O)c(Br)c-2oc2c(Br)c(O)c(Br)cc12	?	?	.	?	.	14%	0.63µM*	5µM*	-62%
CCN1CCN(c2nc3c(C)cccn3c(=O)c2/C=C(\C#N)C(=O)NCCOC)CC1	32µM*	-5	13%	-2%	.	.	8%	5%	42%
CCOC(=O)COc1ccc(/C=C2/C(=O)NN(c3ccc(F)cc3)C2=O)cc1OC	?	4	?	11%	.	.	?	?	18%
CCCCC1OC2(C)OC(=N)C1(C#N)C(C#N)(C#N)C2c1ccccc1 (stereo unspecified)	22µM*	?	-4%	-27%	18	?	28µM*	?	-5%
O=[N+]([O-])c1ccc(-c2cn3nc(-c4ccccc4)c(-c4ccccc4)nc3n2)cc1	?	?	14%	.	3	5%	.	.	.
COc1ccc(C(C[N+](=O)[O-])C2(c3ccc(OC)c(OC)c3)C(=O)c3ccccc3C2=O)cc1 (stereo unspecified)	?	2	-44%	10%	-27	-1%	25%	18%	23%
C=COCC1CN2C(CCC(C)C2c2ccc(Br)cc2)C(=O)O1 (stereo unspecified)	.	1[11.7 µM]	.	-6%[11.7 µM]	.	13%[17.5 µM]	.	.	.
COc1ccc2c(c1)O[C@H](c1ccc3c(c1)OCO3)[C@@H](OC(=O)NCc1ccco1)C2=O	.	7	.	-7%	-1	16%	.	.	.
Cc1cc(C)c(N(Cc2ccccc2)S(=O)(=O)c2ccc(OCCNC(=O)c3cc4ccccc4o3)cc2)c(C(=O)NO)c1	.	3	.	25%	.	0%	.	.	.
CC1(C)CC(NC(=O)c2ccccc2)CC(C)(C)N1	-3%	-2	9%	13%	.	.	.	.	.
O=c1[nH]c(S)c(/C=C2\C=Nc3ccccc32)s1	35µM*	?	19%	.	-5	-4%	126µM*	?	?
COc1ccc(-c2nc3cnc(N4CCOCC4)nc3n(-c3ccc(OC)cc3)c2=O)cc1	.	?	.	-5%	.	22%	.	.	.
COCCSc1ccccc1C(=O)Nc1ccncc1	3%	0	22%	-16%	0	1%	.	.	.
Cc1ccc(CCNC(=O)c2nn(C)c3c2CS(=O)(=O)c2ccccc2-3)cc1	27%	.	30%	.	.	.	.	.	.
CCN(CC)CCCCn1c(-c2ccccc2)nc2c(N(CCOC)CCOC)nc(C)nc21	.	-3	.	-2%	-3	-3%	.	.	.
O=C(O)CN1C(=O)/C(=C\c2cccc(OCc3ccc(Cl)cc3Cl)c2)SC1=S	?	1	17%	54%	.	.	?	23%	-103%
NS(=O)(=O)c1ccc(NC2=CC(=O)C(=O)c3ccccc32)cc1	?	-5	-26%	?	.	.	?	?	108%
COc1ccc(C(=O)Nc2ccccc2C(N)=O)cc1	31%	0	4%[7.66 µM]	0%	2	-1%	.	.	.
Cn1ncc(N=Cc2c(O)ccc3ccccc23)c1C(=O)Nc1cccc(Cl)c1	45µM*	?	-44%	?	4	-3%	.	.	118%
O=C(O)c1ccc2c(c1)C(=O)/C(=C\c1ccco1)C2=O	32µM*	4	11%	?	-1	0%	22µM*	18%	49µM*
SMILES	MLL CXXC-DNA inh	Menin-MLL FL inh	a7 integrin act	Menin MLL FP TR	GLA inh pH 4.5	GLA spleen mod	MLL CXXC Fl	MLL CXXC FP-TR	MLL CXXC HTRF
CCn1c(CSc2n[nH]c(N)n2)nc2cc(C(=O)O)ccc21	35µM*	-26	-7%	?	4	6%	113µM*	113µM*	7%
COc1ccc2occ(C(=O)c3ccc(N)cc3)c2c1	?	4	10%	26%	.	.	37%	36%	-1%
CC(/C=C/C=C(C)/C=C/C(=O)O)=C\C=C\C=C(C)\C=C\C=C(C)\C=C\C(=O)O	.	.	.	.	.	-10%	.	.	.
CC(C)CO/N=C1/C[C@@H](O)[C@@H](O)[C@@H]2[C@@H]3C(=O)N(C(C)(C)C)C(=O)[C@H]3CC[C@@H]12	.	-2[11.7 µM]	.	-1%[11.7 µM]	.	0%[17.5 µM]	.	.	.
COC(=O)NC(CC(C)=O)c1cccc(C)c1 (stereo unspecified)	.	-2[11.7 µM]	.	10%[11.7 µM]	.	2%[17.5 µM]	.	.	.
O=[N+]([O-])c1cccc(-c2cn3nc(-c4ccccc4)c(-c4ccccc4)nc3n2)c1	40µM*	?	18%	.	-4	-13%	179µM*	49%	9%
c1ccc(Nc2nc(-c3ccc4c(c3)OCO4)nc3ccccc23)cc1	.	4	.	?	.	-1%	.	.	.
O=C(CSC1=NS(=O)(=O)c2ccccc21)Nc1ccccc1	32µM*	1	-5%	-1%	-8	5%	-2%	113µM*	24µM*
CCn1c(=O)c2ccccc2n(Cc2ccc([N+](=O)[O-])cc2)c1=O	?	-3	44%	22%	.	.	?	?	22%
O=C(Nc1ccc(N2CCCCC2)cc1)c1cncc(Br)c1	39%	-2	13%	?	12	-2%	.	.	.

Assay outcomes deposited in PubChem by National Center for Advancing Translational Sciences (NCATS).
